Experimental data reported in PubChem BioAssay (NCATS).
Where “and” joins values, the source holds several entries; their conditions need not be identical. Identical values can stand only once. Results filed as inconclusive are left out. Calls of active or inactive are those of the source. Unless noted, calls follow the shape of the full dose curve.

Legend:
[1] = molecular target: Estrogen receptor (Homo sapiens) (UniProt P03372); assay: qHTS assay for small molecule antagonists of estrogen receptor alpha signaling (AID 588513; active = well fitted curve in the direction sought with a large enough effect in the signal ratio, with a control signal flat, not every such curve was filed as active; the % refers to the signal ratio; also: potency is read from the fitted curve at half-maximal effect)
How it was run: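 ER-alpha-UAS-bla GripTite HEK 293 cells in medium with 2% charcoal/dextran-treated FBS were preincubated 4 h at 37 C, dosed with compound (1:2 titration), stimulated with 0.5nM 17-beta-estradiol for 18 h, then read by CCF4 beta-lactamase fluorescence.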

[2] = molecular target: Estrogen receptor (Homo sapiens) (UniProt P03372); assay: qHTS assay for small molecule agonists of estrogen receptor alpha signaling (AID 588514); also: nearly all actives have a fitted effect of over 70% in size; also: potency is read from the fitted curve at half-maximal effect;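 as to activation: 0% = vehicle only and 100% = reference agonist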
How it was run: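 ER-alpha-UAS-bla GripTite HEK293 cells, 5000/well in 2% charcoal/dextran-stripped FBS medium, treated with compound titrations 18 h at 37 C. CCF4 beta-lactamase read by fluorescence after 2 h RT; normalised to 20 nM 17-beta-estradiol (100%) and DMSO (0%), Hill fit for EC50 and efficacy.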

[3] = molecular target: Peroxisome proliferator-activated receptor delta (Homo sapiens) (UniProt Q03181); assay: qHTS assay for small molecule agonists of peroxisome proliferator-activated receptor delta signaling (AID 588534);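 also: 0% = DMSO basal wells and 100% = positive control agonist at 10 µM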
How it was run: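 Cells carrying a PPAR-delta beta-lactamase reporter were treated with compounds for 18 h at 37 °C in agonist mode. CCF4 fluorescence was read after 2 h; EC50 and efficacy from Hill fits.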

[4] = molecular target: Peroxisome proliferator-activated receptor gamma (Homo sapiens) (UniProt P37231); assay: qHTS assay for small molecule agonists of peroxisome proliferator-activated receptor gamma signaling (AID 588536; active = well fitted curve in the direction sought with a large enough effect in the signal ratio, with a control signal flat, not every such curve was filed as active; the % refers to the signal ratio;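 also: 0% = DMSO basal wells and 100% = rosiglitazone at 2 µM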)
How it was run: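 Ratiometric blue/green fluorescence (405 nm excitation; 460 and 530 nm emission) from CCF4-loaded HEK293 reporter cells serves as signal. Exposure to test compounds lasts 16 h at 37 C in medium containing 1% charcoal/dextran-treated serum.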

[5] = qHTS assay for small molecule agonists of retinoid X receptor alpha signaling (AID 588544); settings: HEK293T RXRa-UAS-bla, beta-lactamase reporter, 18 h; 530 nm emission;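 as to activation: 0% = DMSO basal wells and 100% = reference agonist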
[6] = molecular target: Retinoic acid receptor RXR-alpha (Homo sapiens) (UniProt P19793); assay: as above
[7] = qHTS assay for small molecule antagonists of retinoid X receptor alpha signaling (AID 588546; active = well fitted inhibition curve with a large enough effect in the signal ratio, with a control signal flat, not every such curve was filed as active; the % refers to the signal ratio; also: potency is read from the fitted curve at half-maximal effect;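 as to max response: cells stimulated with 9-cis-retinoic acid as agonist; % is scaled to controls: 0 for no effect and ±100 for the full control effect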); settings: HEK293T RXRa-UAS-bla, beta-lactamase ratio, antagonist mode; measured here: W530 green channel, cytotoxicity proxy
How it was run: (§1)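 Beta-lactamase reporter inhibition, read as CCF4 fluorescence ratio (ex 405, em 460/530 nm) after 2 h at RT. HEK293T UAS-bla cells, 2500/well, were stimulated with 9-cis-RA at 500 or 100 nM final alongside test compound for 18 h at 37 C.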

[8] = molecular target: Retinoic acid receptor RXR-alpha (Homo sapiens) (UniProt P19793); assay: as above; settings: HEK293T RXRa-UAS-bla, beta-lactamase ratio, antagonist mode
How it was run: as §1

[9] = qHTS assay for small molecule activators of the p53 signaling pathway (AID 651743; active = well fitted activation curve with a large enough effect in the signal ratio, not every such curve was filed as active; the % refers to the signal ratio; also: potency is read from the fitted curve at half-maximal effect; as to activation: series mostly up to about 92 µM; % of control where 0% means no effect); settings: HCT-116 p53RE-bla, beta-lactamase FRET ratio, 16 h; activation: stronger effect = higher value
How it was run: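 Cell-based beta-lactamase reporter (p53 response elements, HCT-116 background). After a 5-hour preincubation, cells received compound for 16 hours at 37 C; substrate development ran 2 hours at room temperature.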

[10] = qHTS assay for environmental chemicals that activate the Aryl hydrocarbon Receptor (AhR) signaling pathway (AID 651777; active = well fitted curve in the direction sought with a large enough effect; an effect the other way counts as inactive or inconclusive; also: % of control where 0% means no effect; nearly all actives have a fitted effect of over 15% in size); settings: 1A2-DRE human hepatoma cells, luciferase, 24 h; activation: stronger effect = higher value
How it was run: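 Concentration–response screening used 1,200 1A2-DRE cells per well, 24 hr compound exposure (37 C, 5% CO2), and One-Glo luminescence as the AhR-driven CYP1A2 reporter signal.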

[11] = molecular target: Peroxisome proliferator-activated receptor alpha (Homo sapiens) (UniProt Q07869); assay: qHTS assay for small molecule agonists of the peroxisome proliferator-activated receptor alpha (PPARalpha) signaling pathway (AID 651778; active = well fitted curve in the direction sought with a large enough effect; an effect the other way counts as inactive or inconclusive; also: % of control where 0% means no effect); settings: PathHunter PPARalpha complementation, chemiluminescence, 6 h; max response: stronger effect = higher value
How it was run: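 Cells plated at 2,000/well and held overnight at 37 C, 5% CO2, then compound added by pin tool for 6 hr; after PathHunter detection reagent and 60 min at room temperature, chemiluminescence from enzyme complementation was read.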

[12] = qHTS assay for small molecule agonists of the antioxidant response element (ARE) signaling pathway measured by Nrf2-dependant transcriptional activity (AID 720636; active = well fitted curve in the direction sought with a large enough effect in the repeat runs; an effect the other way counts as inactive or inconclusive;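 also: HepG2 cells with an ARE-driven luciferase reporter; % of control where 0% means no effect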)
How it was run: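 Attachment 6 hr at 37 C, then compound versus DMSO vehicle for 16 hr in ARE-luc HepG2 cells (1% dialyzed FBS); luminescence recorded 30 min after ONE-Glo addition at room temperature.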

[13] = qHTS assay for small molecule agonists of the antioxidant response element (ARE) signaling pathway measured by Nrf2-dependant transcriptional activity - cell viability counter screen (AID 720653; active = well fitted curve in the direction sought with a large enough effect in the repeat runs; an effect the other way counts as inactive or inconclusive; also: % is scaled to controls: 0 for no effect and ±100 for the full control effect); settings: ARE-bla HepG2 viability, CellTiter-Glo ATP luminescence, 16 h; max response: stronger effect = lower value
How it was run: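 ARE-bla HepG2 cells (2,000/well) rested 5 hrs at 37C/5% CO2, then exposed to compounds in DMSO for 16 hrs. Viability was read in the same wells as intracellular ATP by luminescence, 30 min at room temperature after reagent addition.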

[14] = qHTS assay for cell viability of HEK293 cells (AID 743288; active = well fitted curve in the direction sought with a large enough effect; an effect the other way counts as inactive or inconclusive; also: % is scaled to controls: 0 for no effect and ±100 for the full control effect; nearly all actives have a fitted effect of over 50% in size); settings: ATP luminescence (CellTiter-Glo), 18 h; max response: stronger effect = lower value
How it was run: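 Parental HEK293 cells were seeded at 2,000 cells/well, rested at least 5 h at 37 C, then exposed to compounds in DMSO for 18 h at 37 C. Viability was read as ATP-dependent luciferase luminescence after 30 min at room temperature.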

[15] = qHTS assay for cell viability of the p53RE-bla HCT-116 cell line (AID 743292; active = well fitted curve in the direction sought with a large enough effect; an effect the other way counts as inactive or inconclusive; also: nearly all actives have a fitted effect of over 55% in size; also: potency is read from the fitted curve at half-maximal effect)
How it was run: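 Compound-exposed HCT-116 (p53RE-bla) cells, 4,000 per well, were kept 16 h at 37 C following a 5 h preincubation. Cell number was estimated from total ATP by CellTiter-Glo luminescence read after 30 min at room temperature.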

[16] = molecular target: Vitamin D3 receptor (Homo sapiens) (UniProt P11473); assay: qHTS assay for small molecule antagonists of vitamin D receptor signaling (AID 588541);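 also: receptor activated by calcitriol during compound treatment; series mostly up to about 77 µM; % is scaled to controls: 0 for no effect and ±100 for the full control effect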
How it was run: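 VDR-UAS-bla HEK293T cells (2000/well, 2% charcoal-stripped FBS) were treated with titrated compounds plus 1-alpha,25-dihydroxyvitamin D3 (50 nM or 3 nM final) for 16 h at 37 C. CCF4 beta-lactamase fluorescence was read; Hill fits gave IC50.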

[17] = molecular target: Vitamin D3 receptor (Homo sapiens) (UniProt P11473); assay: qHTS assay for small molecule agonists of vitamin D receptor signaling (AID 588543);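 also: 0% = DMSO basal and 100% = reference agonist control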
How it was run: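 GeneBLAzer VDR-UAS-bla HEK293T cells in 2% charcoal-stripped FBS medium were dosed with compound titrations for 16 h at 37 °C; CCF4 β-lactamase readout (405 nm ex, 460/530 nm em). EC50 and efficacy from Hill fits, normalized to 50 nM calcitriol (100%) and DMSO (0%).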

[18] = molecular target: Thyroid hormone receptor beta (Homo sapiens) (UniProt P10828); assay: qHTS assay for small molecule agonists of thyroid hormone receptor beta signaling (AID 588545)
How it was run: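 In this cell-based screen, titrated compounds act on HEK 293 cells held in medium with 2% charcoal/dextran FBS, NEAA and pyruvate for 18 hrs at 37 C. Responses are expressed relative to T3 (10 nM) as 100% and basal DMSO as 0%.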

[19] = qHTS assay for small molecule activators of the nuclear factor-kappa B (NF-kB) signaling pathway (AID 651749; active = well fitted activation curve with a large enough effect in the signal ratio; the % refers to the signal ratio; also: series mostly up to about 77 µM; % of control where 0% means no effect); settings: NF-kB-bla ME-180 cells, beta-lactamase FRET ratio, 16 h; activation: stronger effect = higher value
How it was run: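 Screening used 2,000 ME-180 reporter cells per well exposed to pinned compound (23 nL) or DMSO; after 16 hr at 37C, beta-lactamase expression under NF-kB control was assessed through FRET.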

[20] = molecular target: Nuclear receptor subfamily 1 group I member 2 (Rattus norvegicus) (UniProt Q9R1A7); assay: qHTS assay for small molecule activators of the rat pregnane X receptor (rPXR) signaling pathway (AID 651751; call rule not given here; also: 0% is about no effect); settings: rPXR reporter cells, luciferase (One-Glo), 24 h
Sequence of Nuclear receptor subfamily 1 group I member 2 (Rattus norvegicus) (Q9R1A7 whole entry, looked up): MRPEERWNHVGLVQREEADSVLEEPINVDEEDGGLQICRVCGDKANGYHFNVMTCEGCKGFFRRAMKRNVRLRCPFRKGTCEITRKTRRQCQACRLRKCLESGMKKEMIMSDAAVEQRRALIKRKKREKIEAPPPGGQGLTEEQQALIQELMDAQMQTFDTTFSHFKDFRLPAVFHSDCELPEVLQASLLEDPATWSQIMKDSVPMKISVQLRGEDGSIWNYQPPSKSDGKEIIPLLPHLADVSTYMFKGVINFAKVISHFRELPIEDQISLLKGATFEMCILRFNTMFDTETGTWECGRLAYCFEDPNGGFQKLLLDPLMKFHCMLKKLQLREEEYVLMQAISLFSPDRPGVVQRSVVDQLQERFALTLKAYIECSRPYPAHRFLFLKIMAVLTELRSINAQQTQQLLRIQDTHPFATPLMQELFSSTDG

Sequence of Peroxisome proliferator-activated receptor gamma (Homo sapiens) (P37231 whole entry, looked up): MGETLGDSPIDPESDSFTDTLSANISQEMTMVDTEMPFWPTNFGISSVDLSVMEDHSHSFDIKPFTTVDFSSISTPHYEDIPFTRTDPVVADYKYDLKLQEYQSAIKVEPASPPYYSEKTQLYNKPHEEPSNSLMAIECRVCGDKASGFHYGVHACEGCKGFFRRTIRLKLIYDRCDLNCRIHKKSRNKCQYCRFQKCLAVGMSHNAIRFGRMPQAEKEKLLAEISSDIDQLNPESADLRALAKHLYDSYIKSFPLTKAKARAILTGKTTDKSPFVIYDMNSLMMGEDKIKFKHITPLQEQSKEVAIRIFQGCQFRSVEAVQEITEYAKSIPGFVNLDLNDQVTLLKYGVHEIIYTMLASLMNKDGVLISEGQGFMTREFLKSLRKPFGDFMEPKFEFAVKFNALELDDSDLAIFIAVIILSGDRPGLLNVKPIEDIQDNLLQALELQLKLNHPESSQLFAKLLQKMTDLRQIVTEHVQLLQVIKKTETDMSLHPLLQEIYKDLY
Sequence of Vitamin D3 receptor (Homo sapiens) (P11473 whole entry, looked up): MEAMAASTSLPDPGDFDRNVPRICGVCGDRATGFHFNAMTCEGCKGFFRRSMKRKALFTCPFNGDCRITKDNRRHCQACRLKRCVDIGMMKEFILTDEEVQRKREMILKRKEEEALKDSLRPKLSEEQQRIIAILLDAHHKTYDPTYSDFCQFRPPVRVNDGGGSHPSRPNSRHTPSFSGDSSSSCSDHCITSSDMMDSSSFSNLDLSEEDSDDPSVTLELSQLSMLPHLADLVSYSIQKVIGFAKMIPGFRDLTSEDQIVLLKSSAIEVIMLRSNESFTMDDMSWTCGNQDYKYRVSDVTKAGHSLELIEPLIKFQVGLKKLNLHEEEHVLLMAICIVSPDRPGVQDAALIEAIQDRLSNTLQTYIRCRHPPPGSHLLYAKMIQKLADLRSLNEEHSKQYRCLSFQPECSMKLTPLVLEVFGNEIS
Sequence of Thyroid hormone receptor beta (Homo sapiens) (P10828 whole entry, looked up): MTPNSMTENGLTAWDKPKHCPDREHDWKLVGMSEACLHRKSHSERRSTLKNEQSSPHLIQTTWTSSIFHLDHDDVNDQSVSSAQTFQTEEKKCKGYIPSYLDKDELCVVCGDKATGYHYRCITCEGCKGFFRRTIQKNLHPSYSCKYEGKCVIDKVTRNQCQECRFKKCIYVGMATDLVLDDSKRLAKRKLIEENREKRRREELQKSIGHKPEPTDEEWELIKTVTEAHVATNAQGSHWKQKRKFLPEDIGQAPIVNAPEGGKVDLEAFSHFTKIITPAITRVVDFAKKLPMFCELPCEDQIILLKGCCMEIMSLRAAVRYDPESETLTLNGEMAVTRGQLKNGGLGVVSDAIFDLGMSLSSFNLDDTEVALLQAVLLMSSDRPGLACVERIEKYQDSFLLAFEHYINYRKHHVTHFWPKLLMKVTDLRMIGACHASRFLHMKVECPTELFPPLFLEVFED
Sequence of Peroxisome proliferator-activated receptor delta (Homo sapiens) (Q03181 whole entry, looked up): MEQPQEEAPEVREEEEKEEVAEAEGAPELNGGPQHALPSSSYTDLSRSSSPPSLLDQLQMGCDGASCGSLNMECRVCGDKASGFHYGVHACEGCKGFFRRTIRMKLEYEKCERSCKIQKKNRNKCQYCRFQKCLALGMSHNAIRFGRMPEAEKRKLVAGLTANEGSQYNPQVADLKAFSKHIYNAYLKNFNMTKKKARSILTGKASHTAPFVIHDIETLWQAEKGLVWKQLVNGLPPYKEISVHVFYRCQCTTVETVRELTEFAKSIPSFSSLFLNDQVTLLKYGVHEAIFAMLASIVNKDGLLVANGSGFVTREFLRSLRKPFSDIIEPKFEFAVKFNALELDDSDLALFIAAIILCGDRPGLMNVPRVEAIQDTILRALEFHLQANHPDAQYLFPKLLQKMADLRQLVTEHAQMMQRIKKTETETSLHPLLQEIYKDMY
Sequence of Peroxisome proliferator-activated receptor alpha (Homo sapiens) (Q07869 whole entry, looked up): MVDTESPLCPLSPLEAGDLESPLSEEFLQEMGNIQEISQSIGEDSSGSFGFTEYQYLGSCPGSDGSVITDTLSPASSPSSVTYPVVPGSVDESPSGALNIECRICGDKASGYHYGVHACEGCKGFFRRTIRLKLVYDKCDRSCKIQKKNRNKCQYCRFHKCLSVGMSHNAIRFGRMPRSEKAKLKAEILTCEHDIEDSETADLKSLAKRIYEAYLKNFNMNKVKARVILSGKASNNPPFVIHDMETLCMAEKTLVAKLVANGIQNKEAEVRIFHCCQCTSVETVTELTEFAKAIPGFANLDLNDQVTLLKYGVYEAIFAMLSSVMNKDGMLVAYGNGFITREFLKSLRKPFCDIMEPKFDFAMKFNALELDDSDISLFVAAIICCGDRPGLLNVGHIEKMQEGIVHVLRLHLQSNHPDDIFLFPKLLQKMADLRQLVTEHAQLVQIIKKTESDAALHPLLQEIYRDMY
Sequence of Estrogen receptor (Homo sapiens) (P03372 whole entry, looked up): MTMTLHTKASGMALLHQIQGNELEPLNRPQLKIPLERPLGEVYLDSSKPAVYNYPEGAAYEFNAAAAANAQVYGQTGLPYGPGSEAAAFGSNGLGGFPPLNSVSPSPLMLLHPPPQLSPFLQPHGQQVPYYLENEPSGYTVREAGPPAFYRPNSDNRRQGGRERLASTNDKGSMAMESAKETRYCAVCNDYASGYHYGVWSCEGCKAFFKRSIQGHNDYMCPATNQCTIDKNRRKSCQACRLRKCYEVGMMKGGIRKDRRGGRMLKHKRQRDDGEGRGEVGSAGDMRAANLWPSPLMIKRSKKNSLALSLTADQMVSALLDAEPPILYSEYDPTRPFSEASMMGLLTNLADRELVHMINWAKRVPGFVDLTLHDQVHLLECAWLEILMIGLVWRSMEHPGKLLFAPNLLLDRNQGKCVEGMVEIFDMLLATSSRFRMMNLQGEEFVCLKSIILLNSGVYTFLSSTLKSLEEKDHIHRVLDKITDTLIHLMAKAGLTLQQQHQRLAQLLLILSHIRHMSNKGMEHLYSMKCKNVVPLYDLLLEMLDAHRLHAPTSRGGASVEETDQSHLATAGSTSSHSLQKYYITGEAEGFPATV
Sequence of Retinoic acid receptor RXR-alpha (Homo sapiens) (P19793 whole entry, looked up): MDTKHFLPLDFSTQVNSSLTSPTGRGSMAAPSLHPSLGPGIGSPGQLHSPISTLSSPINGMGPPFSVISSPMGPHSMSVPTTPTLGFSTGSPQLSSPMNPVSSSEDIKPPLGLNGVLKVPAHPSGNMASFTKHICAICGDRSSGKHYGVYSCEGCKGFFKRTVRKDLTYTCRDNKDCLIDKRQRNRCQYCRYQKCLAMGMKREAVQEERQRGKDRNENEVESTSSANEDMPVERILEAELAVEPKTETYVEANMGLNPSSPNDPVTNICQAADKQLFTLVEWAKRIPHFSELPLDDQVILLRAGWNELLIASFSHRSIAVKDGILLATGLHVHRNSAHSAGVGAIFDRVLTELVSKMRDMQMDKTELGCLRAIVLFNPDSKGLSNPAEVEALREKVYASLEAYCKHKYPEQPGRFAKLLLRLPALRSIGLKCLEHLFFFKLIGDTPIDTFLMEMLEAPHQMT

CCCCC(C#N)(Cn1cncn1)c1ccc(Cl)cc1 (stereo not drawn)
3.82%: max response [5]
7.2% and 4.81%: max response [7]
inactive: Potency [1] | Potency [2] | outcome [3] | Potency [4] | Potency [6] | max response [8] 3.27% and 4.81% | activation [9] -3.98% | activation [10] -0.211% | max response [11] -2.63% and 1.11% | Potency [12] | max response [13] 0.943% and -1.27% | max response [14] -11.8% and -12.8% | Potency [15]

CCC[CH2][Sn]([CH2]CCC)([O]C(C)=O)[O]C(C)=O
inactive: Potency [1] | outcome [3] | Potency [16] | outcome [17] | Potency [6] | Potency [18] | activation [9] 4.26% | activation [19] 0.746% | activation [10] -0.036% | max response [11] -2.27% | max response [13] -3.33% | Potency [15] | max response [20] -0.354%
2.17%: max response [7]
5.61%: max response [5]
active: Potency [2] 0.794 µM | Potency [8] 22.4 µM

CCOP(OCC)OCC
inactive: Potency [1] | Potency [2] | Potency [4] | Potency [6] | Potency [18] | max response [8] -9.86% | activation [9] 0.684% | activation [19] -0.0576% | activation [10] 1.72% | max response [11] -2.48% | Potency [12] | max response [13] -4.24% | max response [14] 0.538% | Potency [15] | max response [20] 0.674%
-5.06%: max response [7]
-0.591%: max response [5]

Oc1ccc(C2(c3ccc(O)cc3)c3ccccc3-c3ccccc32)cc1
inactive: Potency [2] | outcome [3] | outcome [17] | activation [10] -0.464% | max response [11] -1.22% | Potency [12] | max response [13] -12.4% | max response [14] -3.45% | max response [20] -3.03%
active: Potency [1] 15.8 µM [inhibitor] | Potency [9] 39.8 µM | Potency [15] 31.6 µM

COc1cc(Cl)c(OC)cc1Cl
inactive: Potency [1] | Potency [2] | Potency [4] | Potency [16] | outcome [17] | Potency [6] | Potency [18] | activation [9] -1% | activation [19] -1.99% | activation [10] -2.48% | max response [11] -0.244% | Potency [12] | max response [13] -1.62% | max response [14] -14.2% | Potency [15] | max response [20] 1.36%
-12.5%: max response [5]

Cc1c(F)c(F)c(COC(=O)C2C(/C=C(\Cl)C(F)(F)F)C2(C)C)c(F)c1F (stereo not drawn)
-0.493%: max response [5]
inactive: Potency [1] | Potency [2] | Potency [4] | Potency [16] | outcome [17] | Potency [6] | Potency [18] | max response [8] 12% | activation [9] -3.48% | activation [19] -3.24% | activation [10] 0.802% | max response [11] -0.765% | Potency [12] | max response [13] -20.4% | max response [14] -6.4% | Potency [15] | max response [20] -1.61%
-8.23%: max response [7]

CCCCC(CC)COC(=O)Cl (stereo not drawn)
-16.3%: max response [5]
-5.58%: max response [7]
inactive: Potency [1] | Potency [2] | Potency [4] | Potency [16] | outcome [17] | Potency [6] | Potency [18] | max response [8] -2.38% | activation [19] -0.442% | activation [10] 2.75% | max response [11] -1.56% | Potency [12] | max response [13] -0.503% | max response [14] -1.32% | Potency [15] | max response [20] 4.58%

Clc1ccc([C@]2(Cn3cncn3)C[C@@H](Br)CO2)c(Cl)c1
inactive: Potency [1] | Potency [2] | outcome [3] | Potency [4] | Potency [16] | outcome [17] | Potency [18] | max response [8] -12.9% and -9.53% | activation [9] -0.258% and -3.95% | activation [19] -2.1% and -2.03% | activation [10] 3.17% and 2.53% | max response [11] -0.572% and -0.644% | Potency [12] | max response [13] -16.1% and 0.925% | max response [14] -21.9% and -13.3% | Potency [15]
-15.6% and -7.06%: max response [7]

CC(C)(C)C(=O)[C@H](Oc1ccc(Cl)cc1)n1cncn1
20.1%: max response [7]
inactive: Potency [1] | Potency [2] | outcome [3] | Potency [4] | Potency [16] | outcome [17] | Potency [6] | Potency [18] | max response [8] -22% | activation [9] -5.19% | activation [19] -5.68% | activation [10] 3.75% | max response [11] -2.36% | Potency [12] | max response [13] -6.65% | max response [14] -16.1% | Potency [15]
21.3%: max response [5]

CC(C)C(=O)OCC(C)(C)C(OC(=O)C(C)C)C(C)C (stereo not drawn)
-9.99%: max response [5]
-5.68%: max response [7]
inactive: Potency [1] | Potency [2] | outcome [3] | Potency [4] | Potency [16] | outcome [17] | Potency [6] | max response [8] -12.8% | activation [9] -0.206% | activation [19] -2.62% | activation [10] 1.77% | max response [11] -1.27% | max response [13] -12.6% | max response [14] -13% | Potency [15] | max response [20] 2.02%

COC(=O)c1ccccc1CS(=O)(=O)NC(=O)Nc1nc(OC)cc(OC)n1
-9.59%: max response [5]
inactive: Potency [1] | Potency [2] | outcome [3] | Potency [4] | Potency [16] | outcome [17] | Potency [6] | Potency [18] | max response [8] -11% | activation [9] -2.78% | activation [19] -0.866% | activation [10] -0.954% | max response [11] -0.343% | Potency [12] | max response [13] -5.06% | max response [14] -8.65% | max response [20] -0.458%
1.62%: max response [7]
